Assay results as given in PubChem BioAssay (NCI).
About 83,000 compounds went through this panel and 20% of them were active in at least one assay; those are over-represented in the sample as a whole.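 Growth was measured after 48 h exposure to one concentration of compound in 96-well plates. Values under 10 count as active.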 Unmarked numbers belong to inactive results. Activity calls are given as the source filed them.

How the values were obtained:
Experiment in all cases: NCI-60 one-dose screen, 48 h (100 = growth as untreated, 0 = no growth, -100 = all killed)
Details in all cases: 10 µM unless noted
[1] = system: SR leukemia
[2] = system: RPMI-8226 leukemia
[3] = system: OVCAR-8 ovarian
[4] = system: OVCAR-5 ovarian
[5] = system: OVCAR-4 ovarian
[6] = system: IGROV1 ovarian
[7] = system: OVCAR-3 ovarian
[8] = system: HS 578T breast
[9] = system: NCI/ADR-RES ovarian
[10] = system: SK-OV-3 ovarian

Compound | growth [1] | growth [2] | growth [3] | growth [4] | growth [5] | growth [6] | growth [7] | growth [8] | growth [9] | growth [10]
COc1ccc(S(=O)(=O)n2ccc(-c3ccc4c(c3)CCC(C)(C)O4)n2)cc1OC | 60.2% | 59% | 74.6% | 105% | 46% | 84.3% | 70.9% | 91.5% | 56.5% | 
N=C(N)c1ccc(-c2ccc(-c3ccc4ccccc4c3)s2)cc1 | 6.46% (active) | 60.7% | 102% | 110% | 100% | 91.3% | 102% | 104% | 98.8% | 
Cc1ccc(S(=O)(=O)n2cc(C(=O)C(=O)N3CCOCC3)c3ccccc32)cc1 | 77.8% | 59.6% | 91.5% | 85.7% | 89.1% |  | 91.4% | 101% | 75.1% | 97.9%
CC1CN(c2oc(-c3ccccc3)nc2C#N)CC(C)O1 (stereo not given) | 102% | 104% | 102% | 102% | 99.4% | 97.7% | 116% | 102% | 107% | 
C=C1CCC2C3(C)COC(c4c(OC)cccc4OC)OC3CCC2(C)C1C/C=C1/C(=O)OCC1O (stereo not given) | 34.7% | -53.5% (active) | 29.5% | 49.3% | 41.3% | 26.9% |  |  | 30.9% | 71.6%
COc1ccccc1CNCCCN1C(=O)c2ccc3c4c(ccc(c24)C1=O)C(=O)N(CCCNCCCCNCCCN)C3=O | -27.1% (active) | -9.27% (active) | 4.19% (active) |  | -73.8% (active) | -2.75% (active) | -96.8% (active) | -25.1% (active) | 4.5% (active) | 9.93% (active)
Cc1ccc(S(=O)(=O)NC(=O)n2cc(-c3ccncc3)c(-c3ccc(Cl)c(O)c3)n2)cc1 | 83.3% | 99.9% | 99% | 114% |  | 112% | 146% | 107% | 104% | 101%
O=C(NS(=O)(=O)c1ccc2ccccc2c1)n1cc(-c2ccncc2)c(-c2ccc(Cl)c(O)c2)n1 | 61.8% | 60.2% | 72.5% | 89.8% |  | 60.2% | 133% | 72.4% | 87.6% | 81.8%
COc1ccc(/C=C2\Oc3cc(OCCCN4CCCC4)ccc3C2=O)c(OC)c1 | -26.5% (active) | 66.9% | 80% | 100% |  | 88.2% | 97.4% | 94.5% | 91% | 110%
N#Cc1c(Nc2ccccc2)nc2n(c1=O)-c1ccccc1Sc1ccccc1-2 | 59.6% | 66.7% | 74.9% | 110% |  | 64.1% | 69.4% | 97.9% | 85.5% | 94.8%
COc1cc(/C=N\NC(=O)CN2CCN(c3cc4c(cc3F)c(=O)c(C(=O)N/N=C/c3cc(OC)c(OC)c(OC)c3)cn4C3CC3)CC2)cc(OC)c1OC | 2.97% (active) | 0.709% (active) | 22.4% | 19.6% |  | -16.6% (active) | -75.2% (active) | -0.587% (active) | 103% | 19.2%
O=c1ccn(-c2ncnc3nc[nH]c23)cc1 | 86.2% | 76.4% | 101% | 93.8% |  | 88% | 88.3% | 81.7% | 97.6% | 84.8%
CN(C)CCOC(=O)Nc1ccccc1Cl | 104% | 93.1% | 109% | 121% |  | 106% | 121% | 115% | 105% | 115%
CCCCN(CCCC)C(=N)c1ccnc2ccccc12 | 92.7% | 83.1% | 110% | 104% |  | 98.3% | 104% |  | 110% | 112%
CC[N+](CC)=c1cc2oc3cc(N(C)C)ccc3nc-2cc1C | 59% | 45.3% | 8.33% (active) | -27.6% (active) |  | -56.4% (active) | -55.6% (active) | 89.1% | 79.3% | 59.9%
O=[N+]([O-])c1ccc(-c2cn(-c3ccccc3)c(-c3ccccc3)n2)cc1 | 43.3% | -0.221% (active) | 70.6% | 95.4% |  | 64.2% | 97.4% | 97.5% | 85.3% | 79.1%
COc1cccc(CC(C)=C(c2ccc(OCCN(C)C)cc2)c2ccc(OCCN(C)C)cc2)c1 | -17% (active) | -31.1% (active) | -2.71% (active) | 21.2% |  | 8.66% (active) | -17.8% (active) | 42.4% | 19% | 70.2%
OC(c1cc2cc(Br)ccc2c2cc(Br)ccc12)C1CCCCN1 (stereo not given) | -74.1% (active) | -38.9% (active) | -69.4% (active) | -76.5% (active) |  | -67% (active) | -91.9% (active) | -53.1% (active) | -65.1% (active) | -55.4% (active)
Oc1ccc2cc(Br)ccc2c1-c1c(O)ccc2cc(Br)ccc12 | 30.9% | 64.9% | 72.7% | 94.1% |  | 28% | 65.5% | 50.2% | 56.2% | 64.7%
O=C1c2ccccc2-c2ccccc2C1(Cl)Cl | 16.7% | -10.8% (active) | -90.4% (active) | -73.7% (active) |  | -98.5% (active) | -87.2% (active) |  | -44.2% (active) | 94.5%
C/C=C(\C)C(C(=O)NC1CCCCC1)N(C(=O)C1CCc2cc(F)ccc2O1)c1ccc(Cl)cc1 (stereo not given) | 111% | 100% | 98.3% | 103% |  | 103% | 111% | 94.7% | 97.2% | 98.4%
O=C(O)C1CCCCN1c1nc(Cl)nc(Cl)n1 (stereo not given) | 118% | 109% | 99.3% | 105% |  | 106% | 108% | 103% | 101% | 99.9%
O=C(Nc1ccncc1)C(=O)c1cn(S(=O)(=O)c2ccc(Oc3ccccc3)cc2)c2ccccc12 | 92.9% | 76.4% | 99.3% | 87.5% |  | 82.7% | 112% | 92% | 92.5% | 86.4%
O=C(Nc1ccncc1)C(=O)c1cn(S(=O)(=O)c2ccc(Br)cc2)c2ccccc12 | 26.1% | 35% | 58.6% | 64.4% |  | 45.1% | 14.7% | 56.2% | 9.49% (active) | 93.9%
O=[N+]([O-])c1ccc(C(c2ccccc2)c2ccccc2)cc1 | 90.8% | 98.1% | 107% | 96.6% |  | 84.4% | 98.9% | 109% | 88.8% | 102%
COc1ccc(/C=C\c2cc(OC)c(OC)c(OC)c2)cc1OC(=O)c1cccc(Cn2cc(CCOC(=O)c3cccc(Cn4nnc5c4C(=O)c4ccccc4C5=O)c3)nn2)c1 | 12.5% | 12.4% | 16% | 28.8% |  | 16.1% | -10.1% (active) |  | 11.5% | 41.7%
Brc1ccc(-c2[nH]ncc2-c2c[nH]c3ccccc23)cc1 | 100% | 81.8% | 96.4% | 97.7% |  | 91.1% | 97.3% | 88.3% | 101% | 103%
COc1cc(-c2nn(C(=O)NS(=O)(=O)c3ccccc3)cc2-c2ccncc2)ccc1Cl | 89.1% | 74.2% | 20.4% | 99.9% |  | 78.6% | 106% | 79.4% | 82.3% | 82.1%
COC(=O)C(Sc1ccc(Cl)cc1)C1SC(=S)N(Cc2ccccc2)C1=O (stereo not given) | 50.8% | 84.6% | 101% | 118% |  |  | 105% | 106% | 102% | 108%
COc1ccc(C(=O)c2cc(OC)c3c(c2)OCO3)cc1O | 9.89% (active) | 24.7% | 17.8% |  | 37.7% | 27.9% | -41.7% (active) | 12.2% | 2.68% (active) | 8.88% (active)
